In PubChem BioAssay (NCI):
Compounds without any hit were thinned out: in the full panel of roughly 79,000, 15% have a hit. A number with no mark means an inactive call. Active and inactive are the calls of the source. Cut-off read from the data, not from the text of the source: active = growth inhibition above about 70%; inactive = the rest.

How the values were obtained:
[1] = NCI Yeast Anticancer Drug Screen. Data for the rad50 strain (AID 155);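 note: 0% = growth of vehicle-only cultures of the same strain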; conditions: S. cerevisiae rad50 strain growth inhibition; at 50.0 µM; hits give high values
Procedure, shortened: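 DNA repair mutant yeast, compound exposure, growth read-out; inhibition is taken relative to vehicle.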

[2] = NCI Yeast Anticancer Drug Screen. Data for the mec2-1 strain (AID 157); conditions: S. cerevisiae mec2-1 strain, at 50.0 µM, hits give high values
Procedure, shortened: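 Compounds were applied to mec2-1 yeast cells. Their growth was then compared with that of vehicle-treated cultures to give growth inhibition.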

[3] = NCI Yeast Anticancer Drug Screen. Data for the sgs1 mgt1 strain (AID 161);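 note: 0% = growth of cultures given vehicle only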; conditions: S. cerevisiae sgs1 mgt1 strain, at 50.0 µM, hits give high values
Procedure, shortened: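 Growth of a repair-deficient yeast mutant was monitored after compound treatment and expressed as inhibition relative to vehicle-treated cultures.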

[4] = NCI Yeast Anticancer Drug Screen. Data for the cln2 rad14 strain (AID 165);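 note: 0% = growth equal to vehicle treated cultures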; conditions: S. cerevisiae cln2 rad14 strain, at 50.0 µM, hits give high values
Procedure, shortened: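 Strain: cln2 rad14 yeast, altered in cell cycle control and DNA damage repair. Read-out: growth inhibition vs vehicle.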

[5] = NCI Yeast Anticancer Drug Screen. Data for the bub3 strain (AID 167); conditions: S. cerevisiae bub3 mutant strain, at 50.0 µM, hits give high values
Procedure, shortened: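 In this screen, a yeast mutant lacking normal mitotic checkpoint function is challenged with compound. Relative growth versus vehicle gives the inhibition value.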

[6] = NCI Yeast Anticancer Drug Screen. Data for the mlh1 rad18 strain (AID 175); conditions: S. cerevisiae mlh1 rad18 strain growth inhibition; at 50.0 µM; hits give high values
Procedure, shortened: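 A repair-deficient yeast strain is exposed to test compound, and growth is scored relative to vehicle-treated controls.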

CC1(C)CCCOc2cccc(c2)OCCCC(C)(C)C1=O
growth inhibition [1]: 14.5% | growth inhibition [2]: -1.7% | growth inhibition [3]: -9.05% | growth inhibition [4]: 27.1% | growth inhibition [5]: 28.8% | growth inhibition [6]: 25.9%

O=C(CC(c1ccccc1)C1CCCN(c2ccccc2)S1(=O)=O)c1ccccc1 (stereo not given)
growth inhibition [1]: 26.6% | growth inhibition [2]: 1.2% | growth inhibition [3]: 11.1% | growth inhibition [4]: 16.9% | growth inhibition [5]: -3.05% | growth inhibition [6]: 23.1%

CC1(C)OC2(C)CCC1C1C2N1C(=O)Nc1cccc2ccccc12 (stereo not given)
growth inhibition [1]: -9% | growth inhibition [2]: -9.5% | growth inhibition [3]: -1.35% | growth inhibition [4]: -6.5% | growth inhibition [5]: -3.75% | growth inhibition [6]: -22.8%

COC(C)(C)C/C=C/C(C)=C/C=C/C(C)=C\C=C\C(C)=C\C=C\C=C(C)\C=C\C=C(C)\C=C\C=C(C)\C=C\CC(C)(C)OC
growth inhibition [1]: -10.8% | growth inhibition [2]: -1.65% | growth inhibition [3]: -26.9% | growth inhibition [4]: 2.25% | growth inhibition [5]: -12.2% | growth inhibition [6]: -12.1%

O=C(Nc1ccccc1)Oc1ccc(Cl)cc1Cc1ccccc1
growth inhibition [1]: 99.7% (active) | growth inhibition [2]: 99.8% (active) | growth inhibition [3]: 99.8% (active) | growth inhibition [4]: 99.8% (active) | growth inhibition [5]: 99.8% (active) | growth inhibition [6]: 99.8% (active)

CCOC(=O)CSc1nc(N)c2c(-c3ccccc3)c3c(nc2n1)CCCC3
growth inhibition [1]: -23.1% | growth inhibition [2]: 11.1% | growth inhibition [3]: 10.8% | growth inhibition [4]: 33.1% | growth inhibition [5]: 21.7% | growth inhibition [6]: 17.7%

CN(C/C=C/CN(C)C(=S)Nc1ccccc1)C(=S)Nc1ccccc1
growth inhibition [1]: -19.1% | growth inhibition [2]: 13.1% | growth inhibition [3]: -20.5% | growth inhibition [4]: -2.65% | growth inhibition [5]: 2.85% | growth inhibition [6]: 5.65%

CC1(C)CN(Cc2ccccc2)C(C)(C)CN1
growth inhibition [1]: -5.85% | growth inhibition [2]: -6.65% | growth inhibition [3]: -6.4% | growth inhibition [4]: -54.6% | growth inhibition [5]: -10.5% | growth inhibition [6]: -4.65%

O=C1Cc2nc(CO)c(CO)c(CO)c2CO1
growth inhibition [1]: -43% | growth inhibition [2]: -34.6% | growth inhibition [3]: -72.7% | growth inhibition [4]: -2.85% | growth inhibition [5]: -37% | growth inhibition [6]: -47%

N#C/C(=N\NC(=O)c1cccs1)c1ccccc1Cl
growth inhibition [1]: -5.65% | growth inhibition [2]: 1.2% | growth inhibition [3]: 8% | growth inhibition [4]: -33.1% | growth inhibition [5]: 9.7% | growth inhibition [6]: 3.45%

CN1C(=O)C(=O)N2c3ccc(Cl)cc3C3(c4ccccc4)N=CC12O3 (stereo not given)
growth inhibition [1]: 9.3% | growth inhibition [2]: 3.05% | growth inhibition [3]: 6% | growth inhibition [4]: 5% | growth inhibition [5]: -8.4% | growth inhibition [6]: -3.1%

COc1cc2c(cc1OC)C1CC(O)(c3nccc4cc(OC)c(OC)cc34)CCN1CC2 (stereo not given)
growth inhibition [1]: 21.1% | growth inhibition [2]: -1.8% | growth inhibition [3]: -3.9% | growth inhibition [4]: 10.7% | growth inhibition [5]: -1.3% | growth inhibition [6]: -14.1%

CC1=C2CCOC2=Nc2ccccc2O1
growth inhibition [1]: 15.8% | growth inhibition [2]: -6.3% | growth inhibition [3]: 11.3% | growth inhibition [4]: -1.8% | growth inhibition [5]: -14.6% | growth inhibition [6]: -6.2%

O=C(NC(Cc1ccccc1)C(=O)NC(Cc1c[nH]c2ccccc12)C(=O)O)OCc1ccccc1 (stereo not given)
growth inhibition [1]: 1.9% | growth inhibition [2]: 7.45% | growth inhibition [3]: -3.95% | growth inhibition [4]: -7.3% | growth inhibition [5]: -3.55% | growth inhibition [6]: 12.2%

O=C(Cn1c2c(c3ccccc31)CCCC2)N1CCCCC1
growth inhibition [1]: -40.5% | growth inhibition [2]: -74% | growth inhibition [3]: -31.2% | growth inhibition [4]: -22.2% | growth inhibition [5]: -8.6% | growth inhibition [6]: -26.2%

O=C(CC(c1ccccc1)C(Sc1ccccc1)(Sc1ccccc1)Sc1ccccc1)c1ccccc1 (stereo not given)
growth inhibition [1]: 13.2% | growth inhibition [2]: 15.3% | growth inhibition [3]: 13.4% | growth inhibition [4]: 3% | growth inhibition [5]: -1.35% | growth inhibition [6]: 7.25%

C=C1C(=O)O[C@@H]2/C=C(/C)[C@@H](OC(C)=O)C/C=C(\C)C(O)[C@@H](OC(=O)/C(C)=C\C)C12 (stereo not given in full)
growth inhibition [1]: 17.4% | growth inhibition [2]: -0.2% | growth inhibition [3]: 22.5% | growth inhibition [4]: 9.1% | growth inhibition [5]: 12.6% | growth inhibition [6]: -50.4%

O=c1c(C(=Nc2ccccc2)c2ccccc2)c[nH]n1-c1ccccc1
growth inhibition [1]: -10.5% | growth inhibition [2]: 6.9% | growth inhibition [3]: -6% | growth inhibition [4]: 17.6% | growth inhibition [5]: -15.6% | growth inhibition [6]: -12.1%

CC(=O)N(C)c1cccc2cccc(S(=O)(=O)O)c12
growth inhibition [1]: -18.2% | growth inhibition [2]: -19.1% | growth inhibition [3]: -17.1% | growth inhibition [4]: -59.2% | growth inhibition [5]: -2.05% | growth inhibition [6]: -15.3%

CCCCCOS(=O)(=O)O
growth inhibition [1]: -0.3% | growth inhibition [2]: 4.3% | growth inhibition [3]: -0.6% | growth inhibition [4]: -11% | growth inhibition [5]: -0.25% | growth inhibition [6]: 5.3%
